Compound activity from PubChem BioAssay.
The full list was thinned out, with hits kept by preference.
miR-122 inh: raises miR-122 sensor activity in Huh7 cells | Huh7 psiCHECK-miR122 Renilla luciferase sensor, 48 h | activation, % at 12.5 µM | 340,000 tested, 0.14% active | AID 623901;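 active = mean activation of 30% or more, with every replicate also reaching 30%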;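 also: 0% = median of neutral control wells and 100% = median of positive control wells; higher luciferase signal means stronger suppression of miR-122 activity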
* = called active by the depositor.

SMILES | miR-122 inh
O=C(Nc1ccccc1)c1cc([N+](=O)[O-])ccc1NC1CCCCC1 | -123
C[C@@H]1CN([C@@H](C)CO)C(=O)c2cccc(NC(=O)c3ccc(-c4nccs4)cc3)c2O[C@H]1CN(C)Cc1ccc2c(c1)OCO2 | 38*
COc1cc2c(cc1OC)C(c1ccc(-c3ccc(Cl)c(Cl)c3)o1)=NCC2 | 44*
COc1ccc(NS(=O)(=O)c2cccc(Cl)c2)cc1S(=O)(=O)N1CCCCC1 | -438
Cc1ccc(S(=O)(=O)N(CC(=O)N2CCC(C)CC2)c2cccc(C)c2)cc1 | -144
C/C=C/c1cnc2c(c1)C(=O)N([C@@H](C)CO)C[C@@H](C)[C@@H](CN(C)C(=O)Nc1ccccc1F)O2 | -1
CC(=O)N(C)C[C@H]1Oc2cc(C#CC3(O)CCCC3)ccc2S(=O)(=O)N([C@@H](C)CO)C[C@@H]1C | -17
Cc1cc(C(=O)Nc2cccc3c2O[C@@H](CN(C)Cc2ccc(C(F)(F)F)cc2)[C@H](C)CN([C@H](C)CO)C3=O)n(C)n1 | -127
COc1ccc(NC(=O)/C(Cl)=C(/Cl)S(=O)(=O)Cc2ccccc2)cn1 | 32*
C[C@H](CO)N1C[C@H](C)[C@@H](CN(C)C(=O)Cc2cccnc2)Oc2cc(-c3cncnc3)ccc2S1(=O)=O | -2
CCOc1cc(S(=O)(=O)NCCN2CCOCC2)c(C)cc1C | -92
COc1ccc(S(=O)(=O)NCc2ccccn2)cc1NC(=O)c1ccc(C)cc1 | -94
CCN1C(=O)c2cccc3c(S(=O)(=O)Nc4ccccc4)ccc1c23 | -151
C/C=C/c1cnc2c(c1)C(=O)N([C@H](C)CO)C[C@H](C)[C@H](CN(C)S(=O)(=O)c1cccs1)O2 | -2
COc1cccc(NS(=O)(=O)c2cc(C)ccc2OC)c1 | -92
N=c1c2c(-c3ccccc3)c(-c3ccccc3)n(Cc3ccco3)c2ncn1CCO | 43*
O=[N+]([O-])c1ccc(/C=N/n2cnc3ccccc32)s1 | 48*
Cc1ccc(-c2cnc3c(c2)C(=O)N([C@H](C)CO)C[C@H](C)[C@H](CN(C)C(=O)Cc2ccncc2)O3)cc1 | -4
COc1ccc(NC(=O)N(C)C[C@@H]2Oc3ncc(Br)cc3C(=O)N([C@@H](C)CO)C[C@@H]2C)cc1 | -49
Oc1c(Cl)cc(Cl)cc1/C=N/Nc1ncc(Br)cn1 | 62*
Cc1nn(C)cc1NC(=O)C[C@H]1CC[C@@H]2[C@H](COc3ccc(NC(=O)Nc4cccc(Cl)c4)cc3C(=O)N2C)O1 | 69*
O=C1CC(c2ccco2)CC(O)=C1C=Nc1cc(Cl)ccc1O (stereo not given) | 31*
COc1ccc(S(=O)(=O)Nc2cc3c(C(C)=O)c(C)oc3c3ccccc23)cc1 | -91
C[C@H](CO)N1C[C@H](C)[C@H](CN(C)C(=O)Cc2ccncc2)Oc2cc(-c3cncnc3)ccc2S1(=O)=O | 1
COc1ccc2[nH]c(C(=O)O)c(NS(=O)(=O)c3ccc(Cl)s3)c2c1 | 40*
SMILES | miR-122 inh
COc1ccc2[nH]c(=O)c(COC(=O)c3ccco3)cc2c1 | 31*
C[C@H]1CN([C@@H](C)CO)C(=O)c2cc(-c3cccnc3)cnc2O[C@H]1CN(C)C(=O)Nc1ccc(F)cc1 | 6
C[C@@H]1CN([C@@H](C)CO)C(=O)c2cc(-c3cncnc3)cnc2O[C@H]1CN(C)Cc1ccncc1 | -1
COc1ccc(C#Cc2cnc3c(c2)C(=O)N([C@H](C)CO)C[C@@H](C)[C@@H](CN(C)CC2CCCC2)O3)cc1 | 8
CCCNC(=O)NC[C@@H]1[C@@H](c2ccc(C3=CCCC3)cc2)[C@H](CO)N1C(=O)CC | -343
CCCC#Cc1cnc2c(c1)C(=O)N([C@H](C)CO)C[C@@H](C)[C@H](CN(C)C(=O)Cc1ccccc1)O2 | 4
C[C@@H]1CN([C@@H](C)CO)S(=O)(=O)c2ccc(-c3ccc(C(=O)N(C)C)cc3)cc2O[C@H]1CN(C)C(=O)Cc1ccccn1 | 1
C[C@H]1CN([C@@H](C)CO)S(=O)(=O)c2ccc(-c3ccccc3)cc2O[C@H]1CN(C)Cc1cncnc1 | 1
Cc1ccc(NC(=S)NCc2ccc(F)cc2)cc1 | -106
C/C=C/c1cnc2c(c1)C(=O)N([C@@H](C)CO)C[C@H](C)[C@H](CN(C)S(=O)(=O)c1ccc(C)cc1)O2 | 5
C/C=C/c1ccc([C@H]2[C@@H](CO)N(c3nc(CC)cs3)[C@H]2CNC(C)C)cc1 | -92
CCCN1C[C@@H](C)[C@@H](OC)CN(C)C(=O)c2ccc(NC(=O)COC)cc2OC[C@@H]1C | 1
CCCNC(=O)N(C)C[C@@H]1Oc2ncc(/C=C/c3ccccc3)cc2C(=O)N([C@@H](C)CO)C[C@@H]1C | 5
C[C@H](CO)N1C[C@H](C)[C@@H](CN(C)S(=O)(=O)c2ccc(F)cc2)Oc2ncc(-c3cccc(C(=O)N(C)C)c3)cc2C1=O | -2
Cc1cc(C(=O)Nc2cccc3c2O[C@@H](CN(C)CC2CCCCC2)[C@@H](C)CN([C@@H](C)CO)C3=O)n(C)n1 | -94
Cc1ccc(C(=O)C2=C(O)C(=O)N(CCCN3CCOCC3)C23C(=O)N(C)c2ccccc23)o1 (stereo not given) | 32*
C[C@H](CO)N1C[C@H](C)[C@H](CN(C)C(=O)Nc2ccc3c(c2)OCO3)Oc2ncc(C#Cc3ccc(F)cc3)cc2C1=O | 8
OC(COC(c1ccc(Cl)cc1)c1ccc(Cl)cc1)CN1CCCC1 (stereo not given) | -103
COc1ccc(/C=C/C(=O)c2ccc[nH]2)c(OC)c1OC | 32*
Cc1cccc(CN(C)C[C@@H]2Oc3ncc(-c4ccc(F)cc4)cc3C(=O)N([C@H](C)CO)C[C@@H]2C)c1 | -20
O=C(Nc1ccc2c(c1)OCCO2)C1CCN(S(=O)(=O)c2ccccc2)CC1 | -177
C[C@@H]1CN([C@@H](C)CO)C(=O)c2cc(-c3cccc(F)c3)cnc2O[C@H]1CN(C)C(=O)c1cccc(F)c1 | 4
O=S(=O)(Nc1ccc(Cl)cc1)c1cccc2nsnc12 | -120
O=C(Cc1cccc2ccccc12)Nc1ccc(OC(F)F)c(Cl)c1 | -94
CCC(=O)Nc1ccc2c(c1)OC[C@@H](C)N(C(=O)c1ccncc1)C[C@@H](C)[C@@H](OC)CN(C)C2=O | -2
SMILES | miR-122 inh
O=C(Nc1ncc(Cc2cccc(C(F)(F)F)c2)s1)c1ccc(-c2cccc([N+](=O)[O-])c2)o1 | 32*
COc1cccc(-c2cnc3c(c2)C(=O)N([C@H](C)CO)C[C@@H](C)[C@H](CN(C)Cc2ccccc2)O3)c1 | -7
Cc1noc(C)c1NC(=O)N(C)C[C@H]1Oc2ncc(C#CCC(C)C)cc2C(=O)N([C@H](C)CO)C[C@H]1C | 1
C[C@@H]1CN([C@H](C)CO)C(=O)c2cc(C#CCC3CCCC3)cnc2O[C@H]1CN(C)CC1CCOCC1 | -1
C[C@@H]1CN([C@H](C)CO)C(=O)c2cc(-c3cccnc3)cnc2O[C@@H]1CN(C)C(=O)Nc1ccc(F)cc1 | 6
CCS(=O)(=O)Nc1ccc2c(c1)C(=O)N(C)C[C@H](OC)[C@H](C)CN[C@H](C)CO2 | -2
CO[C@@H]1CN(C)C(=O)c2cc(NC(=O)c3nc4ccccc4s3)ccc2OC[C@H](C)N(Cc2ccncc2)C[C@H]1C | -2
CCCNC(=O)N1C[C@H](C)[C@@H](OC)CN(C)C(=O)c2cc(NS(=O)(=O)CC)ccc2OC[C@@H]1C | 2
